CBFb-RUNX1 inh: CBF-beta/RUNX1 interaction disruption; AlphaScreen CBFb-His/RUNX1-biotin binding, biochemical; Potency, µM (titrated, usually from 59.8 µM), for the others: at the highest dose activity, negative = inhibition, hits mostly inhibitors; 230,000 tested, under 10 active; also: % of control where 0% means no effect
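Proteins preincubated together for 20 min at RT before compound addition; 15 min later, nickel and streptavidin beads were added and left 90 min prior to AlphaScreen measurement.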
Six1-Eya2 blk: inhibitors of human Six1/Eya2 interaction | activity change, % (no concentration beside the values) | AlphaScreen GST-Six1/His-Eya2 binding, biochemical; active compounds read low | 360,000 tested, 0.56% active | AID 651725; in the data active = activity change below about -65%; inconclusive = mostly about -30% to -63%; also: % is scaled to controls: 0 for no effect and ±100 for the full control effect
Target sequence (O00167 whole entry, looked up): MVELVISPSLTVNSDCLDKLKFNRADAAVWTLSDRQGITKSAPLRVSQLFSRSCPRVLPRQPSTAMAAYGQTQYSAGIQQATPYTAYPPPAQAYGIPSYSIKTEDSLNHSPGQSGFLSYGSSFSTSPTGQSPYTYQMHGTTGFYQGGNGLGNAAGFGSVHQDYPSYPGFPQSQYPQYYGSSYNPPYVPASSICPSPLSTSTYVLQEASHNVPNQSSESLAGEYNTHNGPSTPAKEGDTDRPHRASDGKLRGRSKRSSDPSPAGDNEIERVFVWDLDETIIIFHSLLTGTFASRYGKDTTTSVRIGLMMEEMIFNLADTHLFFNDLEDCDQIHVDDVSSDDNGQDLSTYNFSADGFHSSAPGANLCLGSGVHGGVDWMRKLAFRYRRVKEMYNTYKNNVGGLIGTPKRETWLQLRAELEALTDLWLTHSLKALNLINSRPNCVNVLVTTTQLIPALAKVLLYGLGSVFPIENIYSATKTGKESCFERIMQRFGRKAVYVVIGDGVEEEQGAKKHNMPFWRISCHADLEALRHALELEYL
Target sequence (Q15475 whole entry, looked up): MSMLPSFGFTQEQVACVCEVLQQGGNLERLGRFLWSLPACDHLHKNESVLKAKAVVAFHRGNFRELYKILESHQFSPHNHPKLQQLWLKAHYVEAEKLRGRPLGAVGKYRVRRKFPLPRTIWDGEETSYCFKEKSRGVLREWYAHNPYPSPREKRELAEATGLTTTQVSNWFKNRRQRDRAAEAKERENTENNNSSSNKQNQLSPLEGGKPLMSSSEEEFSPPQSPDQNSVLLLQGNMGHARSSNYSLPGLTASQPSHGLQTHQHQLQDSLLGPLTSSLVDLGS
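Compounds are tested against tagged Six1 and Eya2 proteins bridged by glutathione donor and nickel acceptor beads; after a one-hour incubation at 37 °C without light, AlphaScreen emission is recorded.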
MBNL1-CUG inh: inhibitors of human MBNL1 binding to CUG repeat RNA. 280,000 tested, 0.036% active. Potency, µM (doses to about 57.5 µM), for inactives: top-dose activity change, negative = inhibition, most hits filed as inhibitors. TR-FRET MBNL1-His/biotin-(CUG)12 binding, 665/545 ratio. Q9NR56. AID 2675; active = well fitted inhibition curve with a large enough effect in the signal ratio, with a control signal flat, not every such curve was filed as active; inconclusive = small, poorly fitted or top-dose-only effect, or effect the other way, or a change in a side signal; inactive = no such curve, though single readings can be large or run the other way; the % refers to the signal ratio; also: potency is read from the fitted curve at half-maximal effect; % is scaled to controls: 0 for no effect and ±100 for the full control effect
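TR-FRET between His-tagged MBNL1 and biotin-(CUG)12 RNA, detected with Tb anti-His antibody (0.055 ng/ul) and streptavidin-XL665 (5 nM), 60 min at room temperature. Compounds titrated 92 nM to 58 uM; 665/545 nm ratio normalized to buffer and complex controls.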
RORgamma inh: blocks mouse ROR gamma transcriptional activity. P51450. Drosophila S2 Gal4-RORgamma UAS-luciferase reporter, 20 h. Potency, µM (titrated, usually from 53.6 µM), inactives show at the top dose activity change, negative = inhibition, most hits filed as inhibitors. 310,000 tested, 5.4% active. AID 2551; also: potency is read from the fitted curve at half-maximal effect; % is scaled to controls: 0 for no effect and ±100 for the full control effect; nearly all actives have a fitted effect of over 60% in size
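Stably transfected Drosophila Schneider cells are the test system, with ROR gamma fused to Gal4 and luciferase under UAS control; luminescence is read after 20 hr of 700 uM copper sulfate induction at ambient temperature.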
VP16 counter: inhibits Gal4-VP16 luciferase reporter, ROR gamma counter-screen; Potency, µM (highest dose often 53.6 µM), inactives show at the top dose activity, negative = inhibition, usual class: inhibitors; 310,000 tested, 3.5% active; Drosophila S2 Gal4-VP16 UAS-luciferase, luminescence, 20 h;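 also: Gal4-VP16 expression switched on by copper sulfate through the metallothionein promoter; potency is read from the fitted curve at half-maximal effect; % is scaled to controls: 0 for no effect and ±100 for the full control effect; nearly all actives have a fitted effect of over 50% in size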
CtBP-E1A blk: CtBP/E1A binding inhibition. AlphaScreen GST-E1A/His-CtBP binding, 1536-well; active compounds read low. activity change, % (concentration not given with the values). 340,000 tested, 0.49% active; in the data active = activity change below about -65%; inconclusive = mostly about -30% to -63%; also: % is scaled to controls: 0 for no effect and ±100 for the full control effect
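In 5 uL wells, 23 nL compound meets equimolar GST-E1A and His-CtBP (5X stock 125 nM each) for 2 h, 37 °C. Beads (5X, 50 ug/mL) then 1 h, 37 °C, dark.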
* marks the source's active call; other numbers are inactive results; ? = inconclusive; / = no result shown; [ ] = another dose, or the depositor's remark. Only some compounds are listed: those with a hit (about 5.5% of all), similar ones and a draw of the others. Unless noted, calls follow the shape of the dose curve; as a rule, active = well fitted curve in the direction sought with a large enough effect; inconclusive = small, poorly fitted or top-dose-only effect, or another doubt; inactive = no such curve, though single readings can be large; an effect the other way counts as inactive or inconclusive.

SMILES	CBFb-RUNX1 inh	Six1-Eya2 blk	MBNL1-CUG inh	RORgamma inh	VP16 counter	CtBP-E1A blk
CC(=O)Nc1ccc(NC(=S)Nc2ccc(Br)cc2)cc1	4.0%	-1.2	/	-22.2%	1.3%	-1.7
Cc1ccc2[nH]c(O)c(N=NC(N)=S)c2c1	-9.3%	?	/	20.3%	1.8%	-29.9
CC1(C(=O)Nc2cccc3cccnc23)CCN1Cc1csc2ccccc12 (configuration not stated)	/	-12.7	/	/	/	-11.0
Cc1cccc(CNc2cc(-c3ccoc3)ncn2)c1	/	/	/	-5.7%	-24.0%	/
Cc1[nH]nc2c1C(c1ccc(-c3ccccc3C#N)o1)C(C#N)=C(N)O2 (configuration not stated)	3.0%	-10.4	?	8.91µM*	?	-21.4
C[C@H]1CN=C(N(C)C)N1CCc1ccccc1	/	0.4	/	/	/	5.6
Cc1cc(N2CCCCC2)n2ncc(-c3ccccc3)c2n1	?	74.0	-2.6%	?	10µM*	92.1
COc1ccc(C(=O)NC(=S)N2CCNC(=O)C2)cc1Br	3.5%	-0.1	0.0%	15.8µM*	?	/
C=CCNC(=S)NNC(=O)c1cccnc1	3.3%	2.2	-0.8%	?	-16.7%	4.4
Oc1[nH]c2ccccc2c1N=NC(=S)NCCc1ccccc1	-25.4%	?	8.6%	4.47µM*	3.16µM*	-28.9
COc1ccc(/C=C2\SC(=S)NC2=O)cc1OS(=O)(=O)c1ccc(NC(C)=O)cc1	-17.7%	15.5	2.9%	-19.6%	-3.0%	2.4
Cc1csc(N=Nc2ccc(N(C)C)cc2)[n+]1[O-]	/	-77.4*	/	/	/	?
CCOc1ccc(CNC(=S)N/N=C/c2ccncc2)cc1	-5.7%	-5.0	4.4%	10µM*	12.6µM*	/
O=C=Nc1ccc(Cc2ccc(N=C=O)cc2)cc1	?	/	/	9.1%	-7.1%	/
COc1cccc(-c2c(C(=O)N/N=C/c3ccco3)nnn2-c2nonc2N)c1	/	-9.3	?	11.2µM*	-18.4%	?
CC(=O)C(C(C)=O)c1c(Cl)c(O)c(O)c2c(C(=O)c3ccccc3)coc12	-26.7%	-17.7	3.0%	15.8µM*	?	-12.8
COC(=O)Cc1ccc(NC(=S)N2CCCC(C)C2)cc1 (configuration not stated)	-2.0%	-0.3	11.8%[11.5 µM]	12.6µM*	11.2µM*	3.9
CCOC(=O)c1nnc(-c2ccccc2)nc1Oc1ccc(Cl)cc1	7.9%	-0.6	26.5%	20µM*	10µM*	3.2
NS(=O)(=O)c1ccc(CCNC(=O)C(=O)c2cn(CC(=O)N3CCOCC3)c3ccccc23)cc1	/	0.5	?	-17.2%	-8.3%	2.5
O=C(NC(NC(=S)Nc1cccc(C(=O)O)c1)C(Cl)(Cl)Cl)OCc1ccccc1 (configuration not stated)	-0.7%	-6.8	9.3%	13.2%	-2.3%	-5.9
CCOC(=O)C1OC1C(=O)N[C@@H](CC(C)C)C(=O)NCCC(C)C (some centres not stated)	26.2%	/	/	25.5%	4.3%	/
Cc1cccc(-c2n[nH]c(=S)n2-c2ccccc2)c1[N+](=O)[O-]	15.4%	-0.9	/	12.6µM*	?	-7.6
CCCCC(=O)NC(=S)Nc1cc([N+](=O)[O-])ccc1OC	-5.6%	-10.0	15.9%	10µM*	-25.2%	-7.4
CCc1ccc(Nc2nnc(SCC(=O)Nc3cccnc3Cl)s2)cc1	-5.6%	1.8	-4.4%	11.2µM*	?	-2.1
COc1ccc(-c2nc3n(c2C)Cc2ccccc2-3)cc1	-1.1%	-1.0	-2.7%	11.2µM*	-13.1%	-1.8
SMILES	CBFb-RUNX1 inh	Six1-Eya2 blk	MBNL1-CUG inh	RORgamma inh	VP16 counter	CtBP-E1A blk
CCOc1ccc(/C=N/n2c(C)nc3ccccc3c2=O)cc1	/	-18.7	-9.7%	32.3%	-6.5%	16.9
O=C(Nc1cccc(Cl)c1Cl)c1cc(S(=O)(=O)NCCc2ccccc2)ccc1F	0.6%	10.1	3.8%	5.01µM*	3.9%	-8.1
Cc1nn(CCC#N)c2nc(-c3ccccc3)cc(C(F)(F)F)c12	-14.0%	9.5	-11.7%	3.4%	-4.7%	21.0
Cc1ccn2c(=O)nc(SCC(=O)N3CCC(Cc4ccccc4)CC3)nc2c1	/	-12.0	/	/	/	-1.2
COc1cc(OC)c(OC)cc1C=Cc1ccc2ccccc2n1	/	0.3	/	/	/	1.0
COc1ccc(/C=N/Nc2nc(-c3cccnc3)nc3ccccc23)cc1OC	9.2%	8.3	?	-10.6%	-9.5%	0.0
O=C(CN1CCCC1)N/N=C/c1c(O)ccc2ccccc12	/	-90.2*	?	3.16µM*	3.16µM*	-91.3*
O=C(COC(=O)CC1CC2CCC1C2)Nc1ccc(F)cc1Cl (configuration not stated)	/	10.7	/	/	/	/
Cc1ccc(-c2nnc(Sc3nc4ccccc4o3)c3ccccc23)cc1	8.7%	-19.3	11.1%	8.91µM*	?	-18.2
COc1cc(C2NC(=O)C(C#N)=C(S)N2c2ccccc2)ccc1OC(C)C (configuration not stated)	-1.6%	3.4	-2.9%	10µM*	?	-1.2
COC(=O)CSc1nnc(-c2sc3cc(OC)ccc3c2Cl)n1C	7.7%	-2.3	5.0%	11.2µM*	-2.4%	-17.4
CCC1CN(C(=O)N2CCC(C(=O)NCc3cccc(OC)c3OC)CC2)c2cc(C)ccc2O1 (configuration not stated)	/	-0.3	-4.9%	6.9%	-0.6%	-0.3
C/C(=N\NC(=O)c1nnn(-c2nonc2N)c1CN1CCCCC1)c1ccccc1O	/	5.0	2.7%	6.31µM*	?	-14.0
CC1CCCN(CCCNC(=O)C2CCC(CNS(=O)(=O)c3cccc4nsnc34)CC2)C1 (configuration not stated)	/	-12.3	?	-14.7%	0.0%	-17.1
CC1CCCCC1NC(=O)Cn1cnc2sccc2c1=O (configuration not stated)	/	10.7	/	/	/	7.0
O=C(Nc1cccc(F)c1)N1CCCC2(CCN(S(=O)(=O)c3ccccc3)CC2)C1	/	/	/	4.3%	4.5%	/
CC(C)NC(=O)OC1CC2CC1[C@H]1CCCCN1C2=O (some centres not stated)	/	0.1	/	/	/	3.4
S=c1[nH]nc(COc2ccccc2)n1/N=C/C(Cl)=C/c1ccccc1	-11.2%	-9.0	-0.3%	7.94µM*	?	9.0
COC(=O)Cc1ccc(NC(=S)Nc2ccc(N3CCOCC3)cc2)cc1	-8.9%	-6.4	-1.7%	-38.8%	-6.3%	10.3
CCCc1n[nH]c(=S)n1Cc1ccco1	10.0%	0.7	-10.4%	1.9%	2.5%	/
Cc1cc(/C=N/n2cnnc2)c(C)n1-c1ccc(OCc2ccc(Cl)cc2)cc1	?	-24.9	2.8%	2.82µM*	?	-12.0
Cc1ccc(C)c(NC(=S)NNC(=O)c2ccc(Br)o2)c1	-0.9%	0.0	-3.4%	?	-22.1%	-0.5

Source: PubChem (National Center for Advancing Translational Sciences (NCATS))
